Tb PYK inh = T. brucei pyruvate kinase inhibition; Q57TT1; TbPYK enzyme, Kinase-Glo Plus ATP luminescence, 45 min; Potency, µM (titrated, usually from 76.8 µM), for inactives: top-dose activity, negative = inhibition, hits mostly inhibitors; hit rate 0.12% among 410,000; note: nearly all actives have a fitted effect of over 50% in size
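Activity of T. brucei pyruvate kinase was followed by Kinase-Glo Plus luminescence after the enzyme reacted 45 min at room temperature with 130 uM ADP (final) and substrate. Test compounds were added before ADP at multiple concentrations.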
Sm TGR inh = blocks Schistosoma mansoni thioredoxin glutathione reductase; AID 485364; Q962Y6; Potency, µM (series often up to 114 µM), without a hit: top-dose activity change, negative = inhibition, most hits filed as inhibitors; hit rate 3% among 360,000; purified TGR, DTNB reduction, TNB absorbance 405 nm; note: nearly all actives have a fitted effect of over 60% in size
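TGR 20 nM + NADPH 100 uM (dispensed conc.), cpd preinc 15 min RT; start with NADPH (500 uM addition) then DTNB (15 mM addition). Kinetic TNB absorbance, 405 nm filter. Four-parameter Hill fit across titration.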
RE007 growth inh = less growth of the S. pombe RE007 Vpr strain | S. pombe RE007 Vpr strain, BacTiter-Glo ATP luminescence, 24 h | Potency, µM (highest dose often 92.2 µM), without a hit: at the highest dose activity change, negative = less growth, most hits filed as inhibitors | hit rate 0.21% among 360,000 | AID 651644; active = well fitted falling curve with a large enough effect; inconclusive = small, poorly fitted or top-dose-only effect; inactive = no such curve, though single readings can be large or run the other way; note: nearly all actives have a fitted effect of over 50% in size
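Fission yeast RE007 carrying one integrated HIV-1 vpr copy, seeded at OD 0.01 in PMG+AL medium with 23 nL pinned compound. Grown 24 h at 30 degrees; viability read by BacTiter-Glo luminescence after 5 min.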
FMDV antiviral = blocks foot and mouth disease virus | Potency, µM (doses to about 57.9 µM), for the others: at the top dose activity change, negative = inhibition, actives largely listed as inhibitors | FMDV antiviral cell-based qHTS | hit rate 1.2% among 410,000 | AID 1159524; calls by dose curve; tested in HEK293T cells; note: read-out not given here; nearly all actives have a fitted effect of over 45% in size
* hit, by the source's call; ? = inconclusive; / = no result given; [ ] = remark or other dose. Most compounds without a hit are left out; they make up all but 3.7% or so of the library. Unless noted, calls come from the whole dose curve; as a rule, active = well fitted curve in the direction sought with a large enough effect; inconclusive = small, poorly fitted or top-dose-only effect, or another doubt; inactive = no such curve, though single readings can be large; an effect the other way counts as inactive or inconclusive. % is set by controls: 0 for no effect and ±100 for the full control effect; potency is the fitted concentration of half-maximal effect.

SMILES	Tb PYK inh	Sm TGR inh	RE007 growth inh	FMDV antiviral
COc1ccc(-c2nn(-c3ccccc3)cc2/C=C2/SC(=S)N(CCC(=O)O)C2=O)c(C)c1	-17.4%	6.2%	1.0%	31.6µM*
CCn1c(C)c(C(C)=O)c(N2CCN(c3ccccc3)CC2)nc1=S	-1.3%	-0.4%	3.5%	-7.9%
Fc1ccccc1-c1cc2ncccc2cn1	-10.2%	31.6µM*	-6.7%	80.6%
O=C1C2C3C=CC(CC3)C2C(=O)N1c1ccc([N+](=O)[O-])cc1 (configuration not stated)	0.6%	20µM*	9.9%	-19.3%
CCCOc1ccc(-c2cccc(NS(=O)(=O)c3cc(OC)ccc3OC)c2)nn1	-3.9%	-5.2%	/	13.9%
COc1ccc2cc(CNCCOCCOCCNCc3ccc4cc(OC)ccc4c3)ccc2c1	1.8%	/	11.0%	39.8µM*
Cc1ccc(OCc2cc(C(=O)NCc3cn4ccccc4n3)no2)cc1C	1.0%	-16.0%	4.8%	-25.1%
Cc1cccn2c(=O)c(/C=C(\C#N)C(=O)NC3CCS(=O)(=O)C3)c(Oc3ccc(F)cc3)nc12 (configuration not stated)	-1.3%	-29.1%	-23.1%	28.2µM*
O=C1C=CC(=O)N1c1ccc2c(c1)C(NC(=O)C(F)(F)F)c1ccccc1-2 (configuration not stated)	?	/	39.8µM*	?
Cc1cc(C)c2c(n1)sc1c(=O)n(-c3ccccc3C(F)(F)F)nnc12	6.8%	-5.1%	/	-5.4%
COC(=O)C1CCN(Cc2ccc3c(c2)CN(C(=O)c2ccc4nc(C)c(C)nc4c2)CCO3)CC1	/	/	/	-1.4%
O=C(NCCc1ccc(Cl)cc1)c1ccc(CS(=O)(=O)c2ccc(Cl)cc2)o1	4.3%	-2.4%	/	-9.1%
CC(NC(=O)c1ccccc1Cl)C(=O)N1CCN(Cc2ccc3c(c2)OCO3)CC1 (configuration not stated)	1.7%	14.1µM*	26.2%	-9.8%
COc1cc(OC)c(NC(=O)c2c3c(nc4ccccc24)C(=O)N(C2CCCCC2)C3)cc1Cl	-7.3%	?	/	-14.5%
Cc1ccc(S(=O)(=O)/N=C2/C=C(Sc3ncn[nH]3)C(=O)c3ccccc32)cc1	7.94µM*	0.316µM*	?	-24.7%
COCCN1CCn2c(nc3cc(NC(=O)NC4CCCCC4)ccc32)C1	-8.1%	8.91µM*	0.5%	22.9%
Cc1ccc(Sc2ccc(N3CCCC(C(=O)Nc4ccc(F)c(Cl)c4)C3)nn2)cc1 (configuration not stated)	0.0%	8.3%	/	-10.8%
Cc1cccc(OCC(=O)Nc2ccc3c(c2)nc(CCNC(=O)c2ccco2)n3C)c1	-0.8%	?	/	-17.2%
O=C(c1cnn(-c2ccccc2)c1)c1ccc2ccccc2c1O	2.6%	6.2%	-6.7%	63.2%
CN1CCCC(CC2c3ccccc3Sc3ccccc32)C1 (configuration not stated)	4.2%	-2.3%	5.9%[18.4 µM]	39.8µM*
O=C(NC1CCN(C(=O)Nc2cccc(Cl)c2)CC1)c1ccco1	-22.3%	-9.3%	5.4%	-10.6%
CCOC(=O)C(C)(C)NS(=O)(=O)c1ccc(Cl)c([N+](=O)[O-])c1	4.3%	-32.6%	-15.0%	-7.7%
CCc1ccc(Nc2nnc(SCC(=O)Nc3sccc3C(N)=O)s2)cc1	-12.9%	0.7%	10.6%	?
COc1ccc(NC(=O)c2ccc(S(=O)(=O)N(C)c3ccccc3)cc2)cn1	-1.3%	2.4%	13.2%	17.8µM*
COc1ccc(CCNC(=O)CSc2ccc3ccccc3c2)cc1OC	0.2%	-16.6%	0.8%	2.2%
C[n+]1c2n(c3ccccc31)N=C(c1cc(C(C)(C)C)c(O)c(C(C)(C)C)c1)CS2	0.7%	/	-3.0%	14.1µM*
CCCCn1c(O)c(C(CC)=NCCN2CCOCC2)c(=O)[nH]c1=O	?	17.8µM*	-14.7%	5.1%
Cc1cc(=O)[nH]c2nnc(SCC(=O)NC(C)(C)C)n12	0.0%	-0.4%	/	5.9%
COc1ccccc1-c1ccnc(-n2ncc(C(=O)NC3CCCN(Cc4ccccc4)C3)c2C)n1 (configuration not stated)	/	/	/	1.4%
CC1(C)Cc2noc(N)c2C(C)(C)N1O	0.0%	2.82µM*	6.9%	25.2%

Screens from PubChem.
